# Assay outcomes as filed in PubChem.
# Shown are actives, neighbours in structure and some others; about 0.9% of the full set was active somewhere.
# TR-FRET SRC-2 ct – TR-FRET signal artefacts, primary screen, artefact control for PPARgamma SRC-2 agonist project, biochemical; TR-FRET artefact counter-screen; active compounds read high; TR-FRET ratio at 8 µM; 200,000 compounds, 0.4% hits; AID 1049, 2008
# SRC1 TRFRET art – TR-FRET detection interference compounds, primary screen, artefact control for PPARgamma SRC-1 recruitment agonists, biochemical, TR-FRET emission ratio | TR-FRET detection artefact counter-screen; active compounds read high | TR-FRET ratio at 8 µM | 99,000 compounds, 0.34% hits; in the data active = TR-FRET ratio above about 2300
# PPARg SRC3 recr – PPARgamma agonists recruiting SRC-3 coactivator, primary screen, biochemical | biochemical PPARgamma/SRC-3 coactivator recruitment assay | activation, % at 8 µM | Peroxisome proliferator-activated receptor gamma (Homo sapiens), P37231 | AID 731, 2007 | 200,000 compounds, 0.26% hits; in the data active = activation above about 23%;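 also: 0% = DMSO and 100% = reference agonist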
# Target sequence (P37231 whole entry, looked up): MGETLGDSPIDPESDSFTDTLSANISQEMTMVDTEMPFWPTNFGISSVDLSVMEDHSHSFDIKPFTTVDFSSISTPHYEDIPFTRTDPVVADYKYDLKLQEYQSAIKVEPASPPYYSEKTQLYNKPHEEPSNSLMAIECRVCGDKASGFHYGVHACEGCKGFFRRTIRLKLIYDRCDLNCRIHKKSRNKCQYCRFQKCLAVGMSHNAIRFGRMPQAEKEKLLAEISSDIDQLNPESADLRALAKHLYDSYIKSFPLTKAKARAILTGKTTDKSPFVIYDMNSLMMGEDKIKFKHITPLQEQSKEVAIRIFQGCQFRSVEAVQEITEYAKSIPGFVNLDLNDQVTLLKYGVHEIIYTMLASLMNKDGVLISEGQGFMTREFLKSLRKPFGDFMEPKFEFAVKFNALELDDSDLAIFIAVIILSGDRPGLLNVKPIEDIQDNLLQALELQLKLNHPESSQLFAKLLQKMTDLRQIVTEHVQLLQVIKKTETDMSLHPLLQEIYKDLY
# PPARg SRC1 recr – PPARgamma agonists recruiting SRC-1 coactivator, primary screen, biochemical; Peroxisome proliferator-activated receptor gamma (Homo sapiens), P37231; PPARgamma-SRC-1 coactivator recruitment biochemical assay; activation, % at 8 µM; 200,000 compounds, 0.41% hits; AID 631, 2007; in the data active = activation above about 19%;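 also: 0% = DMSO and 100% = reference agonist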
# PPARg SRC2 recr – agonists of PPARg-SRC-2 recruitment, primary screen, biochemical, HTS; Peroxisome proliferator-activated receptor gamma (Homo sapiens), P37231; PPARgamma LBD-SRC-2 recruitment; activation, % at 8 µM; 200,000 compounds, 0.34% hits; AID 1032, 2008; in the data active = activation above about 22%;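 also: 0% = vehicle and 100% = reference agonist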
# SRC3 TRFRET art – TR-FRET detection interference compounds, artefact control for PPARgamma SRC-3 recruitment agonists, biochemical, TR-FRET ratio | TR-FRET ratio at 8 µM | TR-FRET artefact counter-screen, PPARgamma/SRC-3 format; active compounds read high | AID 1048, 2008 | 99,000 compounds, 0.39% hits
# Numbers without * were called inactive; · = no result given. Rule as the data show it, unless noted: active = TR-FRET ratio above about 2000; inactive = the rest.
SMILES,TR-FRET SRC-2 ct,SRC1 TRFRET art,PPARg SRC3 recr,PPARg SRC1 recr,PPARg SRC2 recr,SRC3 TRFRET art
C=C(C)CN(CC)C(=O)CCc1nnc(CCc2c[nH]c3ccccc23)o1,1682,1696,-3,0,-5,1461
Cc1ccc2nc(-c3cccnc3SCC(=O)N3c4ccccc4CC3C)[nH]c2c1 (stereo not given),2147*,·,5,3,4,·
COc1ccc(NC(=S)N(CCCN2CCCC2)Cc2cccn2Cc2ccc(Cl)cc2)cc1Cl,1742,2016,2,8,3,1674
CC(C)(C)NC(=O)CSc1nc(O)cc(=O)n1-c1ccccc1F,1528,·,29*,0,-2,·
O=C(Nc1nnc(C(F)(F)F)s1)c1ccc(Br)s1,2104*,2300,14,18,21,2443*
Cc1ccc(S(=O)(=O)N2CCOCC2)cc1NC(=O)CNCC1CCCCC1,1561,1957,3,11,7,1584
CC(C)(C)c1ccc(C(=O)NCC(=O)OCC(=O)c2ccc3c(c2)-c2ccccc2C3)cc1,2064*,2576*,2,1,7,1890
Cc1ccc(C(=O)c2cnc3cc4c(cc3c2S(=O)(=O)c2ccccc2)OCCO4)cc1,1863,2238,-2,-7,0,2485*
CSc1nnc(C)c(=O)n1COC(=O)COc1ccc(Cl)cc1,1607,1635,-2,4,0,1424
COc1ccc(C2CC(c3ccccc3)=NN2C(=O)COC(=O)c2cc(S(=O)(=O)N3CCOCC3)ccc2Cl)cc1 (stereo not given),2080*,2224,4,-1,-7,1778
O=C(CSc1nnc2c(n1)[nH]c1ccc(S(=O)(=O)N3CCOCC3)cc12)Nc1ccccc1Cl,1683,2042,14,10,9,2209*
Cc1c(C(=O)Nc2c(F)cccc2F)sc2ncnc(N3CCN(c4ccccc4)CC3)c12,1813,2137,3,4,5,2183*
O=C(CSc1ncnc2c1oc1ccccc12)N1CCN(c2ccccc2)CC1,1527,·,25,87*,15,·
CCOC(=O)CC1COCCN1C(=O)CCc1nnc(-c2ccsc2)o1 (stereo not given),1502,1681,4,-7,-10,1376
O=C(Nc1cnccn1)c1cccc(C(F)(F)F)c1,2375*,·,2,0,65*,·
CCCCc1ccc(C2C(C#N)=C(N)SC(N)=C2C#N)s1,1742,·,8,21*,4,·
CSc1ncccc1C(=O)OCC(=O)c1ccc(Br)s1,1749,2355*,16,11,15,3227*
CN(C)S(=O)(=O)c1cccc(NC(=O)c2cc(-c3cccs3)nn2-c2cccc(Cl)c2)c1,2193*,2166,8,11,9,2416*
CCn1ncc(Br)c1C(=O)Nc1cc([N+](=O)[O-])ccc1C,1565,1773,-2,0,-4,1556
CC(C)c1ccc(NC(=O)NN2CCOCC2)cc1,1506,1851,4,3,-6,1619
COc1c(OC)c(O)c2c(=O)cc(-c3c(O)cccc3O)oc2c1OC,1598,1922,0,21*,2,1661
COc1ccc(OC)c(-c2csc(NC(=O)c3ccc4c(c3)OCO4)n2)c1,1482,1916,1,2,10,2559*
Cc1cc(Cl)ccc1OCC(=O)NCCCN1CCOCC1,1601,·,-20,1,-7,·
O=C(O)CCCC(=O)Nc1cc([N+](=O)[O-])ccc1O,1558,1819,5,22*,2,1851
O=C(NCc1cccc(F)c1)c1ccc(N2C(=O)Cn3c(cc4sccc43)C2=O)cc1,1654,2114,0,-2,-4,2155*
SMILES,TR-FRET SRC-2 ct,SRC1 TRFRET art,PPARg SRC3 recr,PPARg SRC1 recr,PPARg SRC2 recr,SRC3 TRFRET art
COc1ccc(C(=O)NC(=S)N2CC(C)OC(C)C2)cc1OC (stereo not given),1438,1626,0,-6,-2,1354
CCOC(=O)Nc1c(C(=O)OC)[nH]c2cc(OC)ccc12,1735,·,3,2,-3,·
CC1(C)Cc2c(C#N)c(SCC(=O)c3ccccc3)nc(N3CCOCC3)c2CS1,2038*,·,2,8,7,·
Cc1cc(OC(=O)c2ccc(S(=O)(=O)N(C)C)cc2)c([N+](=O)[O-])c(=O)[nH]1,1592,1867,0,5,8,1596
CC(C)(C)c1ccc(OCc2ccc(C(=O)N3CCOCC3)o2)cc1,2010*,1474,3,-2,25*,1710
CSc1ccc(/C=C/C(=O)c2ccc(NC(=O)Cc3ccccc3)cc2)cc1,2038*,·,10,5,3,·
CC1=C(n2nnc([N+](=O)[O-])n2)C(c2cccnc2)C(C#N)=C(N)O1 (stereo not given),1447,1897,4,10,5,1588
CC(=O)Nc1ccc(S(=O)(=O)Nc2nc3ccccc3nc2Sc2nncn2C)cc1,2233*,·,0,0,7,·
CCCC(=O)Nc1nnc(-c2ccco2)s1,1854,·,7,13,5,·
Cc1ccc(-c2nc3ccc(Cl)cc3n2OC(C)C(=O)O)cc1 (stereo not given),1521,1671,8,10,13,1728
COc1ccc(C(C(=O)NC2CCCC2)N(C(=O)c2snc(-c3ccc(F)cc3)c2N)c2ccc(OC)cc2)cc1 (stereo not given),2223*,·,17,16,15,·
COc1ccc(C2CC(c3ccc(Br)cc3)=NN2C(=O)CSC2=NCCS2)cc1 (stereo not given),1826,1958,5,-8,9,2257*
Cc1c(-c2ccccc2)sc2nc[nH]c(=S)c12,1886,2247,9,10,6,2134*
Cc1cc(SCC(=O)Nc2cccc(S(=O)(=O)N3CCOCC3)c2)nc2ccccc12,1663,2263,3,1,-4,2197*
CCOc1nc(-c2ccccc2)ccc1-c1noc(-c2ccncc2)n1,1670,1933,2,-4,0,1406
O=C(Nc1ccccc1)c1sc(N2CCOCC2)nc1-c1ccccc1,1762,2033,7,6,13,1655
O=C(N/N=C/c1cnc(N2CCCCC2)s1)c1ccc(Cl)cc1,1811,1954,4,21*,6,1706
COc1ccc(-c2oc3ncn4nc(COc5ccccc5)nc4c3c2-c2ccc(OC)cc2)cc1,1710,·,-1,0,5,·
Clc1ncc(Cn2cccn2)s1,1472,1805,5,0,-3,1485
Cc1nc2ccc(NC(=O)c3cc(S(=O)(=O)N(C)c4ccccc4)ccc3Cl)cc2s1,1528,1567,3,-4,-3,1598
Cc1ccc(S(=O)(=O)NCC(=O)OCC(=O)c2cccs2)cc1,1454,·,-2,-1,-3,·
S=C(NCc1ccc(Cl)cc1Cl)Nc1ccccc1,1553,1828,23*,6,3,1623
COc1ccc(Oc2cc(C(F)(F)F)nc(N(C)C)n2)cc1,1477,1895,2,-4,12,1589
